Experimental data published in PubChem BioAssay AID1159580 (chemical genetic matrix, 2015).
Hit rate of the full screen: of about 5,500 compounds, about 2,000 (36%) were called active. Another 18% or so got no clear call; they are omitted. No stated cut-off is given here; in the data, active means normalized growth mostly below about 0.91 (no sharp cut-off); inconclusive means no clear call, values can overlap the other calls; inactive means mostly above about 0.92. This is one part of the list.

Experiment: chemical genetic growth profiling, strain panel (AID 1159580);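 further: tested at 20 µM; growth read once vehicle control cultures reached saturation at 30 °C; 1 = growth at the plate median or of vehicle wells; lower values mean less growth of the strain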
Settings: S. cerevisiae deletion strains, growth OD
[1] = locus YAL040C, strain CLN3, hits give low values
[2] = locus YDR363W, strain ESC2, hits give low values
[3] = locus YER002W, strain NOP16, hits give low values
[4] = locus YMR263W, strain SAP30, hits give low values
[5] = locus YNL153C, strain GIM3, hits give low values
[6] = locus YNL175C, strain NOP13, hits give low values
[7] = locus YNL197C, strain WHI3, hits give low values
[8] = locus YNL224C, strain SQS1, hits give low values
[9] = locus YOR083W, strain WHI5 (second series), hits give low values
[10] = locus YPL241C, strain CIN2, hits give low values

Measured: normalized growth

CC(C)[C@@]1(NC(=O)[C@@H]2C=C3c4cccc5[nH]cc(c45)C[C@H]3N(C)C2)O[C@@]2(O)[C@@H]3CCCN3C(=O)[C@H](Cc3ccccc3)N2C1=O
inactive: [1] 0.989 | locus YCL061C, strain MRC1 (second series), hits give low values 0.996 | [2] 0.993 | [3] 0.998 | [4] 0.999 | locus YMR307W, strain GAS1, hits give low values 0.982 | [5] 0.99 | [6] 1.01 | [7] 1 | [8] 0.972 | [9] 1.04 | locus YPL055C, strain LGE1, hits give low values 0.99 | [10] 0.998

CC(C)C[C@H]1C(=O)N2CCC[C@H]2[C@]2(O)O[C@](NC(=O)[C@@H]3C=C4c5cccc6[nH]c(Br)c(c56)C[C@H]4N(C)C3)(C(C)C)C(=O)N12
inactive: locus YDR150W, strain NUM1, hits give low values 0.996 | [2] 1.02 | [3] 1.03 | [4] 1.01 | locus YNL128W, strain TEP1, hits give low values 1.03 | [5] 0.974 | [6] 1.04 | [7] 1.01 | [8] 1.01 | [9] 1.03 | [10] 0.989
active: [1] 0.741
